Measured values reported in PubChem BioAssay (Tox21).
Records with an inconclusive call do not appear. Entries that show only a call come without a potency. Calls of active or inactive are those of the source. Calls follow the shape of the full dose curve.

Each molecule was assayed against Beta-2 adrenergic receptor (Homo sapiens) (UniProt P07550) (assay: Adrenergic beta2 receptor (ADRB2) small molecule antagonists, cell-based qHTS assay (AID 1963592; also: nearly all actives have a fitted effect of over 50% in size)). Conditions: CHO-ADRB2 cells, isoproterenol-stimulated cAMP HTRF ratio, 0.5 h; series mostly up to 92.4 µM.
Outline: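 Cells (CHO, stable ADRB2 overexpression) incubated 18-20hr at 37C; compounds added from DMSO; agonist mix (1nM isoproterenol, 100uM IBMX, 25uM Ro-20-1724) added; 0.5hr RT; d2-cAMP and anti-cAMP-cryptate added; 1hr RT; 665/615 nm read.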

Beta-2 adrenergic receptor (Homo sapiens), sequence (P07550 whole entry, looked up): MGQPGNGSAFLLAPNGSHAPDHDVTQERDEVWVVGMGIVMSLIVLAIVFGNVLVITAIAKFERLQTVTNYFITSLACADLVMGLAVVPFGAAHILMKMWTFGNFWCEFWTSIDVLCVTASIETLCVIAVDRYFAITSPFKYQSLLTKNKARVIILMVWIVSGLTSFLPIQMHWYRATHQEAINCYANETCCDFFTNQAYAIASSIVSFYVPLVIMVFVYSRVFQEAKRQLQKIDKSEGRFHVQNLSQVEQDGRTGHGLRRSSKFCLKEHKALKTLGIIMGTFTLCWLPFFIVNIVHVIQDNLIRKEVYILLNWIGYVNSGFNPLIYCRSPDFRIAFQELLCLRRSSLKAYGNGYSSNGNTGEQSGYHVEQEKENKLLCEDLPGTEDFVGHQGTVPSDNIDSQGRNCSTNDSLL

| Structure (SMILES) | Potency | activity change, negative = inhibition |
| --- | --- | --- |
| CCCCCCCC(=O)OCC(O)CO (stereo not drawn) | inactive | – |
| CCCCCCCCCCCCCC(=O)O | inactive | – |
| O=C(OCc1ccccc1)c1ccccc1 | inactive | – |
| CN(C)c1ccc(C(=C2C=CC(=[N+](C)C)C=C2)c2ccccc2)cc1 | inactive | – |
| Cc1ccc(C(=O)O)o1 | inactive | – |
| O=[Se](O)O | inactive | – |
| CC(=O)c1nccs1 | inactive | – |
| CC12CCC(CC1)C(C)(C)O2 | inactive | – |
| COc1cc(C=O)ccc1O | inactive | – |
| O=C(O)c1cn(-c2ccc(F)cc2)c2cc(N3CCNCC3)c(F)cc2c1=O | – | 3.86% [at 19 µM] (inactive) |
| CC(=O)Nc1ccccc1 | inactive | – |

These molecules were tested against Beta-2 adrenergic receptor (Homo sapiens) (UniProt P07550) (assay: Adrenergic beta2 receptor (ADRB2) small molecule agonists, cell-based qHTS assay (AID 1963593;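 also: CHO cells stably overexpressing human ADRB2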)). Conditions: CHO-ADRB2 cells, cAMP HTRF, 30 min; series mostly up to 92.4 µM.
Outline: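 CHO cells stably over-expressing ADRB2 were plated overnight at 37C, then dosed with compounds plus a stimulation mix containing 100uM IBMX and 25uM Ro-20-1724 for 0.5hr at room temperature. cAMP was measured by HTRF competition, 1hr.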

| Structure (SMILES) | Potency | activation |
| --- | --- | --- |
| CCCCCCCCCCCCN | inactive | – |
| CC(O)CC(C)(C)O (stereo not drawn) | inactive | – |
| O=C1CCc2ccccc2O1 | inactive | – |
| CC(=O)CCC=C(C)C | inactive | – |
| CCO[Si](CCCNC(N)=O)(OCC)OCC | inactive | – |
| CC1(C)NC(=O)N(c2ccc([N+](=O)[O-])c(C(F)(F)F)c2)C1=O | inactive | – |
| CC(=O)Oc1c(C)c(C)c2c(c1C)CC[C@@](C)(CCC[C@H](C)CCC[C@H](C)CCCC(C)C)O2 | inactive | – |
| CC1(C)NC(=O)NC1=O | inactive | – |
| C[N+](C)(C)CCCCCC[N+](C)(C)C | inactive | – |
| CCCCCC/C=C/CCCCCCCC(=O)O | inactive | – |
| C/C=C1/CC2C=CC1C2 (stereo not drawn) | inactive | – |
| COC(=O)c1ccccc1O | inactive | – |
| CC(C)=CCO | inactive | – |
| Cc1ccc(C)c(OCCCC(C)(C)C(=O)O)c1 | inactive | – |
| S=c1nc[nH]c2nc[nH]c12 | inactive | – |
| NC(CO)(CO)CO | inactive | – |
| N=C(N)c1ccc(OCCCCCOc2ccc(C(=N)N)cc2)cc1 | inactive | – |
| CCCCCCCC(=O)OCC(O)CO (stereo not drawn) | inactive | – |
| CCCCCCCCCCCCCC(=O)O | inactive | – |
| O=C(OCc1ccccc1)c1ccccc1 | inactive | – |
| Cc1ccc(C(=O)O)o1 | inactive | – |
| CC(=O)c1nccs1 | inactive | – |
| Cc1cc(C2(c3cc(C)c(O)cc3C)OS(=O)(=O)c3ccccc32)c(C)cc1O | inactive | – |
| CC12CCC(CC1)C(C)(C)O2 | inactive | – |
| O=C(O)c1cn(-c2ccc(F)cc2)c2cc(N3CCNCC3)c(F)cc2c1=O | – | -25.8% [at 19 µM] (inactive) |

These molecules were tested against D(2) dopamine receptor (Homo sapiens) (UniProt P14416) (assay: Dopamine D2 receptor (DRD2) small molecule agonists, cell-based qHTS assay (AID 1963594; also: nearly all actives have a fitted effect of over 35% in size)). Conditions: HEK293-DRD2 cAMP HTRF, agonist mode, 30 min; series mostly up to 92.4 µM.
Outline: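 HEK293 cells stably expressing DRD2 were cultured 24 h at 37 C, then given Ro20-1724 (0.1 mM final) and compounds for 10 min at room temperature. NKH477 (200nM) was then added for 30 min. cAMP was read by HTRF.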

D(2) dopamine receptor (Homo sapiens), sequence (P14416 whole entry, looked up): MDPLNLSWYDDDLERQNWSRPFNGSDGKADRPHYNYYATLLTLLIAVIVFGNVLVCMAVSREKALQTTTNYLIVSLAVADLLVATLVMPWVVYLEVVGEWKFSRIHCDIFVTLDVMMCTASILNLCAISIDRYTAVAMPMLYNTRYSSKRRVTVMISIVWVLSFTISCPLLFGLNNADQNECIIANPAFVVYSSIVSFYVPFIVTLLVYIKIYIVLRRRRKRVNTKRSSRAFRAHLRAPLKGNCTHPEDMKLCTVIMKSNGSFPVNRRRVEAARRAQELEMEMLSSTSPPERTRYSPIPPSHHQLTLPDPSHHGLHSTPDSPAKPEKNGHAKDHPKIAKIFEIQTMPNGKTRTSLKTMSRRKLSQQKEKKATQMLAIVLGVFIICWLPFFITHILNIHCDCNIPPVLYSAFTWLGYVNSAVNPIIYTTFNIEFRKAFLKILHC

| Structure (SMILES) | Potency |
| --- | --- |
| CCCCCCCCCCCCN | inactive |
| CC(O)CC(C)(C)O (stereo not drawn) | inactive |
| CCNc1ccccc1 | inactive |
| Nc1ccc(O)c(C(=O)O)c1 | inactive |
| O=C1CCc2ccccc2O1 | inactive |
| CC(=O)CCC=C(C)C | inactive |
| C=C(C)C(=O)OCCOC(=O)C(=C)C | inactive |
| C#C[C@]1(O)CC[C@H]2[C@@H]3CCC4=Cc5oncc5C[C@]4(C)[C@H]3CC[C@@]21C | inactive |
| O=S(=O)(O)c1ccc(O)cc1 | inactive |
| CC(=O)Oc1c(C)c(C)c2c(c1C)CC[C@@](C)(CCC[C@H](C)CCC[C@H](C)CCCC(C)C)O2 | inactive |
| CC1(C)NC(=O)NC1=O | inactive |
| O=C(C1CCCCC1)N1CC(=O)N2CCc3ccccc3C2C1 (stereo not drawn) | inactive |
| C[N+](C)(C)CCCCCC[N+](C)(C)C | inactive |
| CCCCCC/C=C/CCCCCCCC(=O)O | inactive |
| CC(C)=CCl | inactive |
| C/C=C1/CC2C=CC1C2 (stereo not drawn) | inactive |

| Structure (SMILES) | Potency |
| --- | --- |
| COC(=O)c1ccccc1O | inactive |
| CC(=O)Oc1ccc(C)cc1 | inactive |
| Cc1ccc(C)c(OCCCC(C)(C)C(=O)O)c1 | inactive |
| C=C(C)C(=O)OCC(CC)(COC(=O)C(=C)C)COC(=O)C(=C)C | inactive |
| S=c1nc[nH]c2nc[nH]c12 | inactive |
| CC(C)(CO)CO | inactive |
| N=C(N)c1ccc(OCCCCCOc2ccc(C(=N)N)cc2)cc1 | inactive |
| CCCCCCCC(=O)OCC(O)CO (stereo not drawn) | inactive |
| CCCCCCCCCCCCCC(=O)O | inactive |
| O=C(OCc1ccccc1)c1ccccc1 | inactive |
| Cc1ccc(C(=O)O)o1 | inactive |
| O=[Se](O)O | inactive |
| CC(=O)c1nccs1 | inactive |
| CC12CCC(CC1)C(C)(C)O2 | inactive |
| COc1cc(C=O)ccc1O | inactive |
| CC(=O)Nc1ccccc1 | inactive |
